Hits are enriched below; roughly 4.3% of the tested compounds scored in any of these assays.
GLP-1R inv ag = GLP-1 receptor (human) inverse agonism | P43220 | hit rate 1.6% among 410,000 | AID 624417 | HEK293 GLP-1R CRE-luciferase, luminescence, 24 h; GLP-1R form is constitutively active | Potency, µM (top dose mostly 38.3 µM), hits mostly inhibitors; further: nearly all actives have a fitted effect of over 55% in size
Target sequence (P43220 whole entry, looked up): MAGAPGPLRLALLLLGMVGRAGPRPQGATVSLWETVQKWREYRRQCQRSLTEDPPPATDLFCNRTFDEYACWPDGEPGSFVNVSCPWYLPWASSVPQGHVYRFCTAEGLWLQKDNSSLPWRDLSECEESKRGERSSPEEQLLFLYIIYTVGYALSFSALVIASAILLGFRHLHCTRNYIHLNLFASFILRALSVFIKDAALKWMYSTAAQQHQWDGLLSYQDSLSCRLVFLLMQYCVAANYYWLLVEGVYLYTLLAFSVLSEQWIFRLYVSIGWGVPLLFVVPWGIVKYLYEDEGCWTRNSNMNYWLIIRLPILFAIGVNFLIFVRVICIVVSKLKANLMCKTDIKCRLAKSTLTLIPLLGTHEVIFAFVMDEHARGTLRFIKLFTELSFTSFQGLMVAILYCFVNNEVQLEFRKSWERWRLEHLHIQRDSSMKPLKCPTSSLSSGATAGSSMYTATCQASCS
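qHTS in 1536-well format: reporter HEK293 cells expressing constitutive GLP-1R activity in DMEM + 10% Nu serum, 24 hr with compounds at 37 deg C, luminescence read after 12 min with detection reagent.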
DRD3 agonist = activates the human D3 dopamine receptor. P35462. D3R DiscoveRx beta-arrestin cells, luminescence, 90 min. max activation, %. hit rate 0.58% among 410,000; in the data active means max activation above about 30%
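Agonist-mode cell screen: cells plated at 1500/well and incubated overnight at 37 °C, then exposed to library compounds for 90 min at 37 °C. Detection reagent was added for 30–60 min at room temperature, and luminescence was read.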
GLP-1R agonist = activates the human GLP-1 receptor; P43220; HEK293 GLP-1R CRE-luciferase, luminescence, 4-6 h; cells express a hypersensitive GLP-1R form; Potency, µM (series often up to 45.6 µM), most hits filed as activators; hit rate 0.007% among 380,000; AID 624172
D3 antag = D3 dopamine receptor (human) antagonism. P35462. D3R cells, DiscoveRx beta-arrestin luminescence, antagonist mode; hits give low values. max response, negative = inhibition, %. hit rate 2.5% among 360,000; in the data active means max response below about -50%; inconclusive means no clear call, values can overlap the other calls
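Cells plated overnight at 1500 cells/well, then exposed to library compounds with dopamine controls for 90 minutes at 37 degrees C. DiscoveRx reagent added for 30–60 minutes at room temperature; luminescence read, quantitative HTS format.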
A number is an active result; 0 = inactive; ? = inconclusive; - = no result shown; [ ] = remark or other dose. Unless noted, the call rests on the fitted dose curve; in most records, active means well fitted curve in the direction sought with a large enough effect; inconclusive means small, poorly fitted or top-dose-only effect, or another doubt; inactive means no such curve, though single readings can be large; an effect the other way counts as inactive or inconclusive.

SMILES | GLP-1R inv ag | DRD3 agonist | GLP-1R agonist | D3 antag
Cc1ccc(-c2nn3c(C)nnc3c3ccccc23)cc1S(=O)(=O)NC(C)c1ccccc1 (configuration not stated) | 0 | 0 | 0 | -54
Cc1ccc(CNC(=O)[C@H]2O[C@@H](n3ccc(N)nc3=O)[C@H](O)[C@@H]2O)o1 | 0 | 0 | 0 | -126.3
CCc1ccc(C(=O)NNc2cc(Cl)cc(Cl)c2)cc1 | 1µM | 0 | 0 | 0
CCCCN(C)C(=O)c1oc2ccc(S(=O)(=O)N3CCCCCC3)cc2c1C | ? | 0 | 0 | -75.1
Cc1cc(C)c(S(=O)(=O)N2CCN(C(=O)c3c(C)nn(-c4ccccc4)c3Cl)CC2)c(C)c1 | 8.9µM | 0 | 0 | 0
O=C(NC1CCN(C(=O)N2c3ccccc3Sc3ccccc32)CC1)c1ccccc1Cl | 10µM | 0 | 0 | 0
Cc1ccc(-n2c(Cc3cccn3C)nnc2SCC(=O)N2CCN(c3ccccc3)CC2)cc1 | ? | 0 | 0 | -79
CCc1ccc(N2CC(C)Cn3c2nc2c3c(=O)n(CC(=O)O)c(=O)n2C)cc1 (configuration not stated) | 0 | 0 | 0 | -
CCOC(=O)c1nnc2cc(-c3ccccc3)nn2c1C | 0 | 0 | 0 | -74
O=C1C2C3C=CC(C3)C2C(=O)N1c1ccc(N2CCN(c3ccccn3)CC2)c([N+](=O)[O-])c1 (configuration not stated) | 2.82µM | 0 | 0 | 0
CCN(CC)CCCNC(=O)c1nn(-c2ccc(OC)c(Cl)c2)c(=O)c2c1c1ccccc1n2C | 0 | 0 | - | -
CCCCCCSc1nnc(-c2cnn(-c3ccccc3)c2-n2cccc2)n1C | 4.5µM | 0 | 0 | ?
O=C1C(Cc2ccccc2)Nc2ncnc(N3CCCCC3)c2N1Cc1ccccc1 (configuration not stated) | 0 | 0 | 0 | 0
CCN(CC)S(=O)(=O)c1ccc2nc(NC(=O)c3cccs3)sc2c1 | ? | 0 | 0 | -56.3
CC(C)C(=O)N1c2nc(-c3ccco3)nn2C2(CCCCC2)[C@@H]2CCCC[C@@H]21 | 0 | 0 | - | -
O=[N+]([O-])c1ccccc1Oc1ccc(C(F)(F)F)cn1 | 0 | 0 | 0 | 0
Cc1ccc(Cn2c(SCc3ccc(C(=O)O)cc3)nc3cccnc32)cc1 | 0 | 0 | - | -
NC(c1ccc(F)c(F)c1)c1nc(-c2cncnc2)cs1 (configuration not stated) | 0 | 0 | 0 | 0
CCNC(=S)N/N=C(\C)c1cc2ccccc2o1 | 4.5µM | 0 | 0 | 0
Cc1ccc(S(=O)(=O)N(Cc2ccccc2)Cc2ccco2)cc1 | 11.2µM | 0 | 0 | 0
Fc1ccccc1N1CCN(CCCc2ccccc2)CC1 | 0 | 0 | 0 | -92
N#Cc1ccc2sn(-c3ccccc3)c(=O)c2c1 | ? | 0 | 0 | ?
CCNC(=O)CC1C(=O)N(c2ccc(F)cc2)C(=O)N1Cc1ccc(OC)c(OC)c1 (configuration not stated) | 0 | 0 | 0 | -
O=C(N/N=C/c1ccccc1)c1[nH]c2ccc(Br)cc2c1-c1ccccc1 | 0 | 0 | 0 | -89.0
Cc1cc(Cl)ccc1NC(=O)Cn1nc(C)c2c(C)n(-c3ccccc3)nc2c1=O | 0 | 0 | - | -
SMILES | GLP-1R inv ag | DRD3 agonist | GLP-1R agonist | D3 antag
CC(NC(=O)c1cc2cc([N+](=O)[O-])ccc2oc1=O)C1CCCO1 (configuration not stated) | 0[0.307 µM] | 0 | 0 | 0
Cc1ccc(Nc2c(-c3cccs3)nc3nc(C)cc(C)n23)cc1 | ? | 0 | - | -
COc1ccc(CCNC(=O)c2c(C)oc3ncnc(N4CCOCC4)c23)c(OC)c1 | 0 | 0 | - | -
O=C(Nc1ccc(S(=O)(=O)Nc2nccs2)cc1)c1cc(-c2ccccn2)nc2ccccc12 | 0 | 0 | 0 | ?
Cc1ccc(-c2c[n+](CC(=O)Nc3ccccc3C)c3n2CCC3)cc1 | 0 | 0 | 0 | -63
Cc1ccc(NC(=O)CCC(=O)N2CCSc3ccccc32)cc1Cl | 0 | 0 | - | -
Cc1ccccc1OCc1ccc(-c2nc(C#N)c(NCCCN(C)C)o2)o1 | 0 | 0 | - | -
Cc1cc(C)nc(-n2nc(C)c3c2NC(=O)CC3c2cc(F)ccc2F)n1 (configuration not stated) | 0 | 0 | - | -
CC(=O)Nc1ccc(OCC(O)CN2CCN(c3cccc(Cl)c3)CC2)cc1 (configuration not stated) | 0 | 34 | 0 | 0
CC(=O)C[C@H]1c2ccccc2S(=O)(=O)N1C1CCCC1 | 0 | 0 | 0 | -167.8
Cc1ccccc1CNC(=O)C(=O)NCC(c1ccc2c(c1)OCO2)N1CCOCC1 (configuration not stated) | 0 | 0 | - | -
CC(=O)Nc1ccc(NC(=O)CN(c2ccc([N+](=O)[O-])cc2)S(=O)(=O)c2ccccc2)cc1 | 0 | 0 | 0 | 0
CCCCN1C(=O)C(CC(=O)NCCCCc2ccccc2)CC(C(=O)N2CCCCCC2)=C1C (configuration not stated) | 0 | 0 | 0 | -52
CCN(CC)S(=O)(=O)c1ccc(S(=O)(=O)Nc2ccc3c(c2)oc2ccccc23)cc1 | 0 | 0 | 0 | -58
O=C(Nc1ccc(S(=O)(=O)Nc2ncccn2)cc1)c1cccc(S(=O)(=O)N2CCOCC2)c1 | 0 | 0 | 0 | 0
O=C(CN(c1cccc(Br)c1)S(=O)(=O)c1ccccc1)N1CCc2ccccc2C1 | 10µM | 0 | - | -
CCOc1cccc(C(=O)Nc2ccc(S(=O)(=O)N(Cc3ccccc3)c3ccccc3)cc2)c1 | 3.2µM | 0 | - | -
CN1CCN(C(=S)c2cn(Cc3ccc(Br)cc3)c3ccccc23)CC1 | ? | 0 | 0 | -87.7
COc1cccc(/C=N/Nc2ccc([N+](=O)[O-])cc2)c1O | 1.8µM | 0 | 0 | 0
COc1ccc(CC2(CO)CCN(Cc3cnn(-c4ccccc4OC)c3)CC2)cc1 | ? | 0 | 0 | -88.8
CCOC(=O)c1cccc(NC(=O)c2ccc(-n3cnnn3)cc2)c1 | 0 | 74 | 0 | 0
O=C(Nc1ccc(F)cc1)C1CCN(S(=O)(=O)c2ccc3[nH]c(=O)oc3c2)CC1 | 0 | 0 | 0 | 0
Cc1ccsc1/C=N/Nc1nc(=O)[nH]nc1C | 3.55µM | 0 | 0 | 0
CC(C)Oc1ccccc1C1Nc2ccccc2C(=O)N1c1ccc2c(c1)OCCO2 (configuration not stated) | 10µM | 0 | 0 | 0
C[C@@H]1CCCCO[C@H](CN(C)Cc2ccc3c(c2)OCO3)[C@H](C)CN([C@@H](C)CO)C(=O)c2cc(NC(=O)c3ccccc3)ccc2O1 | ? | 0 | 0 | ?
SMILES | GLP-1R inv ag | DRD3 agonist | GLP-1R agonist | D3 antag
CCN1C(=O)[C@H]2[C@@H](c3ccc(-c4ccc(C(C)=O)cc4)c(OC)c3)N3CCCC[C@@]3(C(=O)OC)[C@H]2C1=O | ? | 0 | 0 | 0
Cc1ccc(S(=O)(=O)N(C)c2ccc(OCC(=O)OCc3cccc(Br)c3)cc2)cc1 | 0 | 0 | 0 | 0
CCOc1ccccc1NC(=O)c1c(NCc2cccs2)sc2c1CCCCC2 | 13µM | 0 | - | -
COCCCNC(=O)CCC(=O)N1Cc2ccccc2Oc2ncccc21 | 0 | 0 | - | -
COc1ccc(CCNc2nc3c(-c4cccc(C)c4)nnn3c3ccccc23)cc1OC | 0 | 0 | 0 | -
CCC(CO)Oc1cc(NC(=O)c2ccc(C)cc2)c2ncn(C(C)C)c2c1 (configuration not stated) | 0 | 0 | 0 | 0
COc1ccc(OCC(O)CN2CCCCCC2)cc1 (configuration not stated) | 0 | 0 | 0 | -54

Source: PubChem BioAssay (National Center for Advancing Translational Sciences (NCATS))
